The source of these data is PubChem BioAssay (NCATS).

Records with an inconclusive call do not appear. Unmarked numbers belong to inactive results. The source made the active and inactive calls. Calls follow the shape of the dose curve; as a rule, active = well fitted curve in the direction sought with a large enough effect; inconclusive = small, poorly fitted or top-dose-only effect, or another doubt; inactive = no such curve, though single readings can be large; an effect the other way counts as inactive or inconclusive.

The nature of the first experiment: P-glycoprotein substrates identified in KB-3-1 adenocarcinoma cell line, qHTS therapeutic library screen (AID 1346986). Also: nearly all actives have a fitted effect of over 60% in size. Conditions: KB-3-1 parental cells viability, CellTiter-Glo, 72 h; series mostly up to 44.5 µM; activity change, negative = cytotoxicity: at the top concentration. In outline: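 KB-3-1 parental cells and P-gp-overexpressing KB-8-5-11 (colchicine omitted during assay) plated at 500 cells/well, dosed in dose-response, incubated 72 h at 37 degree C. CellTiter-Glo luminescence read; KB-8-5-11 also tested with tariquidar.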
Regarding `C/C(=C\CCC1(C)C2CCC(C2)C1(C)O)C(=O)O` (stereo unspecified), the outcome was inactive.
Still for that read-out and setting: the entry for `O=C1NC(Cc2c[nH]c3ccccc23)C(=O)NC1Cc1cnc[nH]1` (stereo unspecified) is “inactive”; for `O=C(Nc1c(-c2cccs2)nc2ccccn12)c1ccc(Cl)cc1` it is “inactive”; for `CC(=O)O[C@@H]1[C@@H](CO)O[C@@](CO)(O[C@H]2O[C@H](COC(=O)/C=C/c3ccccc3)[C@@H](O)[C@H](O)[C@H]2O)[C@H]1O` it is “inactive [at 17.4 µM]”.
`COc1ccc(CNC(=O)c2cc(-c3cncc(C)c3)ncc2-c2nccs2)nc1OC`: the outcome was inactive.
As for `O=C(Nc1ccc(-c2ccncc2)cc1)N[C@H](CO)c1ccccc1`, the outcome was inactive.
As to `C=C(C)C1CCC2(C(=O)O[C@@H]3O[C@H](CO[C@@H]4O[C@H](CO)[C@@H](O)[C@H](O)[C@H]4O)[C@@H](O)[C@H](O[C@@H]4O[C@@H](C)[C@H](O)[C@@H](O)[C@H]4O)[C@H]3O)CCC3(C(=O)O)C(CCC4C5(C)CCC(O)C(C)(C)C5CCC43C)C12` (stereo partly specified), the outcome was “inactive [at 9.29 µM]”.
As to `COc1c2cc(c(O)c1OC)-c1cc(ccc1O)CCC(O)CCCC2` (stereo unspecified), the outcome was inactive.

The nature of the next experiment: P-glycoprotein substrates identified in KB-8-5-11 adenocarcinoma cell line, qHTS therapeutic library screen (AID 1346987). Also: nearly all actives have a fitted effect of over 65% in size. As to activity change, negative = cytotoxicity: % is scaled to controls: 0 for no effect and ±100 for the full control effect. The conditions noted are these: KB-8-5-11 (P-gp overexpressing) viability, CellTiter-Glo, 72 h; series mostly up to 44.5 µM; activity change, negative = cytotoxicity: at the top concentration. In outline: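 KB-8-5-11: colchicine-selected sub-line of KB-3-1 over-expressing P-gp; assay medium lacked colchicine. 72 h drug exposure at 37 degree C, CellTiter-Glo.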
A general note: qHTS replaces the single test concentration by a dilution series.
In the case of `C=CC(C)(C)c1[nH]c2cc3c(cc2c1CC1NC(=O)C2=CCCN2C1=O)C=CC(C)(C)O3` (stereo unspecified), the “activity change, negative = cytotoxicity” value is -16.8% [at 17.3 µM].
For the molecule `[N-]=[N+]=N[C@]1(CO)O[C@@H](n2ccc(=O)[nH]c2=O)[C@@H](O)[C@@H]1O`, the molecule was classed as inactive.
Take `CC(C)(O)/C=C/CC(C)(O)C1C(O)CC2(C)C3CCC4C(C)(C)C(=O)CCC4(C)C3CCC12C` (stereo unspecified): the “outcome” value was “inactive [at 17.3 µM]”.
Still for that read-out and setting: with `CC12CCC(=O)C=C1C(O)CC1C2C(O)CC2(C)C1CC[C@]2(O)C(=O)CO` (stereo partly specified) the entry was “inactive [at 9.29 µM]”.
On to `CC(C)=C/C=C\[C@H](C)[C@H]1CC[C@]2(C)C[C@@H]3C(C)=CC(=O)C3/C(CO)=C\C[C@@H]12` (stereo partly specified), for which the “activity change, negative = cytotoxicity” value is -5.58%.
Regarding `CC1CCC2C(C)(C)[C@@H](O)CC[C@]2(C)C12Cc1c(O)cc3c(c1O2)CN(C(CCC(=O)O)C(=O)O)C3=O` (stereo partly specified), the “outcome” value is “inactive [at 17.3 µM]”.
Still for that read-out and setting: with `COC(=O)C1=CO[C@@H](O[C@@H]2O[C@H](CO)[C@@H](O)[C@H](O)[C@H]2O)[C@H]2[C@@H]1C=C[C@@]21C=C([C@H](C)O)C(=O)O1` the entry was “inactive [at 17.3 µM]”; with `COc1cc2c(cc1OC)CC(=O)N(CCCNC[C@H]1Cc3cc(OC)c(OC)cc31)CC2`, “inactive”.
As to `C[C@@H]1O[C@@H](O[C@H]2[C@@H](OC(=O)[C@]34CCC(C)(C)CC3C3=CCC5[C@@]6(C)C[C@H](O)[C@H](O[C@@H]7O[C@H](C(=O)O)[C@@H](O)[C@H](O)[C@H]7O)[C@@](C)(C(=O)O)C6CC[C@@]5(C)[C@]3(C)CC4)OC[C@H](O)[C@@H]2O)[C@H](O)[C@H](O)[C@H]1O[C@@H]1OC[C@@H](O)[C@H](O)[C@H]1O` (stereo partly specified), the activity change, negative = cytotoxicity is 1.24% [at 9.29 µM].
For the molecule `C=C1CC2C(C)(CCC(=O)O)C(C(C)(C)O)CCC2(C)C2C(=O)OC(C)(C(=O)OC)C(=O)C12C` (stereo unspecified), the “outcome” value was “inactive [at 17.3 µM]”.
For `C[C@@H]1O[C@@H](O[C@H]2[C@H](O[C@H]3CC[C@@]4(C)C(CC[C@]5(C)C4CC=C4[C@@H]6CC(C)(C)CC[C@]6(C(=O)O[C@@H]6OC[C@H](O)[C@H](O)[C@H]6O[C@@H]6O[C@@H](C)[C@H](O[C@@H]7O[C@H](CO)[C@@H](O)[C@H](O)[C@H]7O)[C@H](O)[C@H]6O)[C@H](O)C[C@]45C)C3(C)C)O[C@H](CO)[C@@H](O[C@@H]3OC[C@@H](O)[C@H](O)[C@H]3O)[C@@H]2O)[C@H](O)[C@H](O)[C@H]1O` (stereo partly specified), the outcome was “inactive [at 9.29 µM]”.
The same measure, in the same setting: the entry for `O=C1NC(Cc2c[nH]c3ccccc23)C(=O)NC1Cc1cnc[nH]1` (stereo unspecified) is “inactive”.
On to `O=C(Nc1c(-c2cccs2)nc2ccccn12)c1ccc(Cl)cc1`, for which the “activity change, negative = cytotoxicity” value was 3.53%.
